Results taken from PubChem BioAssay (Tox21).
Results filed as inconclusive are left out. The source made the active and inactive calls. Calls come from the whole dose curve; as a rule, active = well fitted cell-killing curve with a large enough effect in the repeat runs; inconclusive = weak or mixed curves, or effect the other way; inactive = flat fitted curve, though single readings scatter.

assay: qHTS RealTime-Glo MT Cell Viability Assay in HepG2 cells - 0 hour (AID 1224889); conditions: RealTime-Glo luminescence; series mostly up to 76.8 µM; activity change, negative = cytotoxicity: at the top concentration; note: nearly all actives have a fitted effect of over 50% in size
From the text: U.S. Tox21 Program National Center for Advancing Translational Sciences [NCATS] NIH Chemical Genomics Center [NCGC] U.S. Environmental Protection Agency [EPA] National Institutes of Environmental Health Sciences [NIEHS] National Toxicology Program [NTP] U.S. Food and Drug Administration [FDA] Tox21 Assay Overview: Measure of cell viability is critical in the cell-base assay. Analysis of cell viability is necessary for the characterization of cell responses to cytotoxic drugs and environmental stress. A RealTime-Glo MT Cell Viability Assay to monitor cell viability in real time of continues cell culture during 40 hours of compound treatment was used to screen Tox21 10K library compounds in HepG2 cells. The RealTime-Glo MT Cell Viability Assay is a nonlytic, homogeneous, bioluminescent method to measure cell viability in real time using a simple, plate-based method. The assay involves adding NanoLuc luciferase and a cell-permeant prosubstrate to cells in culture. Viable cells reduce the proprietary prosubstrate to generate a substrate for NanoLuc luciferase. This substrate diffuses from cells into the surrounding culture medium, where it is rapidly used by the NanoLuc Enzyme to produce a luminescent signal. The signal correlates with the number of viable cells, making the assay well suited for cytotoxicity studies.
Tox21 Assay Protocol Summary: The mixture of HepG2 cell suspension and reagents were dispensed at 600cells/6 ul/well in 1536-well tissue culture treated black solid bottom plates using a Multidrop dispenser. After the assay plates were incubated at a 37 C/5% CO2 incubator for 5 hours, 23 nL of compounds dissolved in DMSO, positive and negative controls was transferred to the assay plate by a pintool work station. The plates were incubated at 37 C for 40 hours. The luminescence intensity were measured at 0h, 8h, 16h, 24h, 32h and 40h time points using ViewLux plate reader during compound treatment.
% is set by controls: 0 for no effect and ±100 for the full control effect.

Structure (SMILES)	activity change, negative = cytotoxicity
CCOP(=S)(OCC)Oc1ncn(-c2ccccc2)n1	-16.3% (inactive)
CC1CN1P(=O)(N1CC1C)N1CC1C (stereo not given)	-10.4% (inactive)
c1cc2c(c(N3CCNCC3)c1)OCCO2	0.754% [at 35.3 µM] (inactive)
N#CCBr	-0.209% (inactive)
COC(C)(C)C	-1.27% (inactive)
CC1=C(C(=O)Nc2ccccc2)S(=O)(=O)CCO1	2.53% (inactive)
CC1=C(C(=O)O)N2C(=O)[C@@H](N)[C@H]2SC1	-0.386% [at 15.8 µM] (inactive)
CN/C(=N\[N+](=O)[O-])NCC1CCOC1 (stereo not given)	0.756% (inactive)
N#CCCC#N	-4.81% (inactive)
Clc1ccccc1N1CCNCC1	12.2% [at 35.3 µM] (inactive)
CCOP(=S)(OCC)Oc1nc(Cl)n(C(C)C)n1	-6.75% (inactive)
NC(=S)C(N)=S	1.55% (inactive)
CC(N)=S	-1.62% (inactive)
N#Cc1c(Cl)cccc1Cl	5.57% (inactive)
COC(=O)C(c1ccccc1)C1CCCCN1 (stereo not given)	-0.43% (inactive)
O=C(CCN1CC1)OCC(CO)(COC(=O)CCN1CC1)COC(=O)CCN1CC1	1.31% (inactive)
C=CCC1=C(C)[C@@H](OC(=O)[C@@H]2[C@@H](C=C(C)C)C2(C)C)CC1=O	-2.5% (inactive)
Cc1cc(C)nc(Nc2ccccc2)n1	2.71% (inactive)
CN1CCC(N(Cc2ccccc2)c2ccccc2)CC1	15.6% [at 35.3 µM] (inactive)
OC(Cn1cncn1)(c1ccc(F)cc1)c1ccccc1F (stereo not given)	-11% (inactive)

Structure (SMILES)	activity change, negative = cytotoxicity
CNC(=O)Oc1cccc(C(C)C)c1	9.13% (inactive)
CSc1ccc(C(=O)C(C)(C)N2CCOCC2)cc1	-17.1% (inactive)
CC(C(O)c1ccccc1)N(C)C/C=C/c1ccccc1 (stereo not given)	17.2% [at 35.3 µM] (inactive)
COc1cc(OC)nc(Sc2cccc(Cl)c2C(=O)O)n1	-1.64% (inactive)
CC1(C)CON(Cc2ccccc2Cl)C1=O	-3.92% (inactive)
CC1COC2(c3ccccc3Cl)c3cc(Cl)ccc3NC(=O)CN12 (stereo not given)	9.48% [at 35.3 µM] (inactive)
c1ccc(N2CCNCC2)cc1	0.672% [at 35.3 µM] (inactive)
CNC(=O)N(C)c1nc2ccccc2s1	6.61% (inactive)
CCCSC(=O)Cl	15.6% (inactive)
COC(=O)C(C)Oc1ccc(Oc2ccc(Cl)cc2Cl)cc1 (stereo not given)	-0.974% (inactive)
CC(=O)[C@H]1CC[C@H]2[C@@H]3CC[C@H]4C[C@H](O)CC[C@]4(C)[C@H]3C(=O)C[C@]12C	-7.93% [at 35.3 µM] (inactive)
O=[N+]([O-])c1cc(Cl)c(Cl)c(Cl)c1	15% (inactive)
CCC#N	2.91% (inactive)
COc1ccc(C(=O)N2CCCC2=O)cc1	-2.12% [at 35.3 µM] (inactive)
BrCCCCCCBr	-2.81% (inactive)
CCC(C)n1c(=O)[nH]c(C)c(Br)c1=O (stereo not given)	5.3% (inactive)
CCCCc1ccc(O)cc1	12.7% (inactive)
N#CC(O)c1ccccc1 (stereo not given)	1.27% (inactive)
Nc1cc(Cl)ccc1O	-0.418% (inactive)
CC(C=O)Cc1ccc2c(c1)OCO2 (stereo not given)	8.04% (inactive)
